Key:
Assay in all cases: DAPPL (digital affinity profiling via proximity ligation, sequencing); 10 mM Tris-HCl pH 7.5, 50 mM NaCl, 1 mM DTT, 4% glycerol, room temperature, 30 min; GST-TFs on glutathione beads, 16-mer random dsDNA library, 0.1% formaldehyde crosslink after washing; high values mean tight binding
[1] = molecular target: T1, FEV (Homo sapiens, UniProt Q99581 1-238); settings: protein: recombinant; tags: N-terminal GST; dsDNA, one strand shown
T1 sequence: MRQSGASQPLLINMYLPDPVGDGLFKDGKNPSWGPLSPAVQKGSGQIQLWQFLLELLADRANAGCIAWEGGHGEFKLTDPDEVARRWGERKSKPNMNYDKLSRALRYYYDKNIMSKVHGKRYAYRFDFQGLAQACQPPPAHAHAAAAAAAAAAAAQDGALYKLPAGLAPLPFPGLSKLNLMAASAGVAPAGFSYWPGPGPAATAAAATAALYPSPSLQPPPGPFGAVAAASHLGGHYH
Procedure, shortened: (§1)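 Human transcription factors were made in yeast as GST fusions, captured on glutathione beads and barcoded with DNA. With a tag-only sample included, the pool was incubated with 200 nmole of a random double-stranded 16-mer DNA library in Tris/NaCl/DTT/glycerol buffer at room temperature for 30 min, then crosslinked with 0.1% formaldehyde after washing, ligated by proximity, amplified and sequenced. For binding signal, each hexamer's read frequency for a factor is divided by its frequency for the tag-only sample.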

[2] = molecular target: ETV5 (Homo sapiens, UniProt P41161 1-510); settings: protein: recombinant; tags: N-terminal GST; dsDNA, one strand shown
Procedure, shortened: as §1

[3] = molecular target: HSF1 (Homo sapiens, UniProt Q00613 1-529); settings: protein: recombinant; tags: N-terminal GST; chain copies: 3; dsDNA, one strand shown
Procedure, shortened: as §1

[4] = molecular target: T2, SPIC (Homo sapiens, UniProt Q8N5J4 1-248); settings: protein: recombinant; tags: N-terminal GST; dsDNA, one strand shown
T2 sequence: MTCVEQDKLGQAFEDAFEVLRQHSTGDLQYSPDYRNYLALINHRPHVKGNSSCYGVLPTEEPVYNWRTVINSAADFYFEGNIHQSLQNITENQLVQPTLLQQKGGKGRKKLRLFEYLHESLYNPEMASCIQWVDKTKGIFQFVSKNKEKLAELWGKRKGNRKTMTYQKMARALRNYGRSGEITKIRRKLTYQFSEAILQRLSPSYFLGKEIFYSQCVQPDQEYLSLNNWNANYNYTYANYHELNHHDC
Procedure, shortened: as §1

[5] = molecular target: ELF4 (Homo sapiens, UniProt Q99607 1-663); settings: protein: recombinant; tags: N-terminal GST; dsDNA, one strand shown
Procedure, shortened: as §1

[6] = molecular target: T3, ELK4 (Homo sapiens, UniProt P28324-2 1-405); settings: protein: recombinant; tags: N-terminal GST; dsDNA, one strand shown
T3 sequence: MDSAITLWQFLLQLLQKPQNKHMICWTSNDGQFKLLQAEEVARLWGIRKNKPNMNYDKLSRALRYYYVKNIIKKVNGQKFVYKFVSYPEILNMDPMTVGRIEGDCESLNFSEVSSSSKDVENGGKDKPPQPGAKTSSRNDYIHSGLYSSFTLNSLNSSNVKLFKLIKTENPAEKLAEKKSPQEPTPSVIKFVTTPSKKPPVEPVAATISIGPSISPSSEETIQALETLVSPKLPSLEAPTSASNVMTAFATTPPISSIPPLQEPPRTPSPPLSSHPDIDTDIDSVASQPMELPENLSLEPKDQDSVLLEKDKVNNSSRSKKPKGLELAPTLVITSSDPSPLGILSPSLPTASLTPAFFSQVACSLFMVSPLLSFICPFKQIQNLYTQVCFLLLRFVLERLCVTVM
Procedure, shortened: as §1

[7] = molecular target: T4, ETV2 (Homo sapiens, UniProt O00321 1-342); settings: protein: recombinant; tags: N-terminal GST; dsDNA, one strand shown
T4 sequence: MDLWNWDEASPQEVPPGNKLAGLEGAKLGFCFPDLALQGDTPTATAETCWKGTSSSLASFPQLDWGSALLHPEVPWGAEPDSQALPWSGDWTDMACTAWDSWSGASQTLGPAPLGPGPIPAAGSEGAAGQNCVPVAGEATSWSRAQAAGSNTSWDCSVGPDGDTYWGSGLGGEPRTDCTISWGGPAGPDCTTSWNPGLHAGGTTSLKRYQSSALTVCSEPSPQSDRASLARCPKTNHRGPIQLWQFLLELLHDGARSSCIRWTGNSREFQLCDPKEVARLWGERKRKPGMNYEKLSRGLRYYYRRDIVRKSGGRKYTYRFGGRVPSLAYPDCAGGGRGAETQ
Procedure, shortened: as §1

[8] = molecular target: T5, ELF3 (Homo sapiens, UniProt P78545 1-371); settings: protein: recombinant; tags: N-terminal GST; dsDNA, one strand shown
T5 sequence: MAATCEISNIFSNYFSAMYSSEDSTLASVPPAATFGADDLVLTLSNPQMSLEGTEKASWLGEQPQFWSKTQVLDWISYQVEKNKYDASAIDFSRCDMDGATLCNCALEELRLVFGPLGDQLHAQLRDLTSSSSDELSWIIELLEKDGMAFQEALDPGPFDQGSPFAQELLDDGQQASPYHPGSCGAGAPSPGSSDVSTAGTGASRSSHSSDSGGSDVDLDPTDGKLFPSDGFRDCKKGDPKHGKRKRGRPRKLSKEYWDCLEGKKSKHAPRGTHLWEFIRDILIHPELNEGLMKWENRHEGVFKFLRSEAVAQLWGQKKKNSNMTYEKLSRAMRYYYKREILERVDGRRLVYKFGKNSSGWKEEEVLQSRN
Procedure, shortened: as §1

[9] = molecular target: CRX (Homo sapiens, UniProt O43186 1-299); settings: protein: recombinant; tags: N-terminal GST; dsDNA, one strand shown
Procedure, shortened: as §1

[10] = molecular target: ETV1 (Homo sapiens, UniProt P50549 1-477); settings: protein: recombinant; tags: N-terminal GST; dsDNA, one strand shown
Procedure, shortened: as §1

[11] = molecular target: T6, ERF (Homo sapiens, UniProt P50548 1-548); settings: protein: recombinant; tags: N-terminal GST; dsDNA, one strand shown
T6 sequence: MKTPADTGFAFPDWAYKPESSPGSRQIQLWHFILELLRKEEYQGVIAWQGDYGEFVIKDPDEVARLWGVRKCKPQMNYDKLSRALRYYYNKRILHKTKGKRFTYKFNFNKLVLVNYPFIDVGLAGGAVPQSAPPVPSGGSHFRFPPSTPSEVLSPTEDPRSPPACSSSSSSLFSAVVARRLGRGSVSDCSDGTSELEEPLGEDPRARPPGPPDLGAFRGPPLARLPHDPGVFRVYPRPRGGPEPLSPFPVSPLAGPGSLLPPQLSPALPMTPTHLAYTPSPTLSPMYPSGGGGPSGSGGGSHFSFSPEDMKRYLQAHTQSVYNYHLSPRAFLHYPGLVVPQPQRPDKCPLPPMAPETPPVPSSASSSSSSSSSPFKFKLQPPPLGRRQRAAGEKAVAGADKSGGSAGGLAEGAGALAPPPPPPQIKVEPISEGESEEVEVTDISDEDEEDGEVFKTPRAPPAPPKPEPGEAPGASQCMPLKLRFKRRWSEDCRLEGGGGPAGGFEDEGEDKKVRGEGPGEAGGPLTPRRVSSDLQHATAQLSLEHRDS
Procedure, shortened: as §1

[12] = molecular target: T7, ETV3L (Homo sapiens, UniProt Q6ZN32 1-361); settings: protein: recombinant; tags: N-terminal GST; dsDNA, one strand shown
T7 sequence: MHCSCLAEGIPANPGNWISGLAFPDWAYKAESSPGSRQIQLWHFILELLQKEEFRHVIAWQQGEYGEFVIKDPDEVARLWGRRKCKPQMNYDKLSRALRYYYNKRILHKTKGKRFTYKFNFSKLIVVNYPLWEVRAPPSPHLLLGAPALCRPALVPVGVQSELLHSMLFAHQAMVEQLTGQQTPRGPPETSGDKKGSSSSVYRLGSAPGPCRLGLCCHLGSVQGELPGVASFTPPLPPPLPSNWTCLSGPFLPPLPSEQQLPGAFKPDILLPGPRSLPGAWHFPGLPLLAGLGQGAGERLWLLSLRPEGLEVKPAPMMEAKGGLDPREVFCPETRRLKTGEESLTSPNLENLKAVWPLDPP
Procedure, shortened: as §1

[13] = molecular target: T8, ETS2 (Homo sapiens, UniProt P15036 1-469); settings: protein: recombinant; tags: N-terminal GST; dsDNA, one strand shown
T8 sequence: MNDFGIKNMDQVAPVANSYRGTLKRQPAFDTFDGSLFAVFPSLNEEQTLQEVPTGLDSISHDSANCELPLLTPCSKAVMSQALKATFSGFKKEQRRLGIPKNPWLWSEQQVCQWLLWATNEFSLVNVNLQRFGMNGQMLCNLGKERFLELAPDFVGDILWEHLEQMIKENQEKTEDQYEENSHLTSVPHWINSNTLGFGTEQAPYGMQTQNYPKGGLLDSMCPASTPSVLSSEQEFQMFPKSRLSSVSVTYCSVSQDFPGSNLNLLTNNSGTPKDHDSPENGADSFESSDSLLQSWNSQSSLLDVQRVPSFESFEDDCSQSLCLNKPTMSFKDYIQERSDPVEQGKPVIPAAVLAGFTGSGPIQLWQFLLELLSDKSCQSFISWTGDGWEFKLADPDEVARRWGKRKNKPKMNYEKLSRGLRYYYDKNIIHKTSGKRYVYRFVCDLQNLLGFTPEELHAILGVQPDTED
Procedure, shortened: as §1

[14] = molecular target: T9, SPDEF (Homo sapiens, UniProt O95238 1-335); settings: protein: recombinant; tags: N-terminal GST; dsDNA, one strand shown
T9 sequence: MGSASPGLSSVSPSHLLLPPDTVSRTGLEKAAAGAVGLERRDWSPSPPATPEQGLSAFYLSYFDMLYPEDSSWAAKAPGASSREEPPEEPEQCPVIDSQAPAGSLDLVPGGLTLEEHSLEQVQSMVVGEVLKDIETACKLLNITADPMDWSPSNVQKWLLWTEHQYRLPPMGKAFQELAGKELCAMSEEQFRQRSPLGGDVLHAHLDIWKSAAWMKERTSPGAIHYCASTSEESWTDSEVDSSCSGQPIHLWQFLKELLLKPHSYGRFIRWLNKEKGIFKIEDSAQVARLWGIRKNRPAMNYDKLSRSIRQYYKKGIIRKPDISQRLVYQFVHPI
Procedure, shortened: as §1

[15] = molecular target: T10, ETV7 (Homo sapiens, UniProt Q9Y603 1-341); settings: protein: recombinant; tags: N-terminal GST; dsDNA, one strand shown
T10 sequence: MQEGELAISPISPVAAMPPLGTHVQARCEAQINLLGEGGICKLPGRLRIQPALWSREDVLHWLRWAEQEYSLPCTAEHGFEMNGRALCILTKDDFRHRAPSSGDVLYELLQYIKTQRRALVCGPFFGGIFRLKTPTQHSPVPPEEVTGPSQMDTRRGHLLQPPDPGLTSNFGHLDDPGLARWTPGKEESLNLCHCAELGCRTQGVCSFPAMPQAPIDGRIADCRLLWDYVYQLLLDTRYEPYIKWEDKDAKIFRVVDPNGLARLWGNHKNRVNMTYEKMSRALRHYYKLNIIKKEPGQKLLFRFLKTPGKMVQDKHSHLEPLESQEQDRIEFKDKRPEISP
Procedure, shortened: as §1

[16] = molecular target: T11, ELF5 (Homo sapiens, UniProt Q9UKW6-2 1-255); settings: protein: recombinant; tags: N-terminal GST; dsDNA, one strand shown
T11 sequence: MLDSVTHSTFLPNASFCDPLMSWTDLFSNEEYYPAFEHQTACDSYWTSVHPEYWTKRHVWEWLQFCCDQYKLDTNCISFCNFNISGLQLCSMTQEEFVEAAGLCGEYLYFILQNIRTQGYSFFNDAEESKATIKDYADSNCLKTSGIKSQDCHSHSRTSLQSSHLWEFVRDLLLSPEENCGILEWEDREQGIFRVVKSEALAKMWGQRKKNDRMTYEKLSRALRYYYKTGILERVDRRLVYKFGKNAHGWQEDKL
Procedure, shortened: as §1

[17] = molecular target: T12, ETV3 (Homo sapiens, UniProt P41162-2 1-143); settings: protein: recombinant; tags: N-terminal GST; dsDNA, one strand shown
T12 sequence: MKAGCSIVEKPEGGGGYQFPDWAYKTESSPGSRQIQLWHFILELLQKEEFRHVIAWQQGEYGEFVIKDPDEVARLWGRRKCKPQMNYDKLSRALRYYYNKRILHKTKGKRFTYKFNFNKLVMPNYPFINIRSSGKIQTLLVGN
Procedure, shortened: as §1

[18] = molecular target: ETV6 (Homo sapiens, UniProt P41212 1-452); settings: protein: recombinant; tags: N-terminal GST; dsDNA, one strand shown
Procedure, shortened: as §1

Chain of ELF4 (Q99607 whole entry): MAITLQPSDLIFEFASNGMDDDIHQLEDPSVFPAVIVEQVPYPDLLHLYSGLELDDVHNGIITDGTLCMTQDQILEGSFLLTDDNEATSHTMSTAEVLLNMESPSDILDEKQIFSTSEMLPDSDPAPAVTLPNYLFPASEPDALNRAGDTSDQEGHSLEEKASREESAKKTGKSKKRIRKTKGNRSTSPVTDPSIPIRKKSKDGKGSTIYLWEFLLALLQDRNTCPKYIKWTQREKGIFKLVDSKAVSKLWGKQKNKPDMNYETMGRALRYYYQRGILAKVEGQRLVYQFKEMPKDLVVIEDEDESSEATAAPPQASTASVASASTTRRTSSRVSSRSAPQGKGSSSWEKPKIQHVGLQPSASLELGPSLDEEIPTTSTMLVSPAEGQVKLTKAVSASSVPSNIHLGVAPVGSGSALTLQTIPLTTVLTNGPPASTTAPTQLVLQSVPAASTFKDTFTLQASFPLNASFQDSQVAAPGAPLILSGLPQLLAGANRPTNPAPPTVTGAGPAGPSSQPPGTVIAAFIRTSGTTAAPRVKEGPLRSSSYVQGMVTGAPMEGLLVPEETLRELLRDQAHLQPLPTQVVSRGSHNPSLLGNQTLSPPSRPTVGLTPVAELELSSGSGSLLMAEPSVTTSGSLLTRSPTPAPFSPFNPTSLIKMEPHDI
Chain of CRX (O43186 whole entry): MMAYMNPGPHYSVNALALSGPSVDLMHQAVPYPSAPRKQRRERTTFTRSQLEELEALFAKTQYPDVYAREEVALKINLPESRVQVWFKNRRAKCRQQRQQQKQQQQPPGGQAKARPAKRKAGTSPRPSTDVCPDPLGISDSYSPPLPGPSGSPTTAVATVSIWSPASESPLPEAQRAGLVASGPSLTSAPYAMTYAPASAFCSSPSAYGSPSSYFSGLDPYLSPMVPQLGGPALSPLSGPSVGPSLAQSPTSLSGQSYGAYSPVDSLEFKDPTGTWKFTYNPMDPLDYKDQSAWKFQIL
Chain of ETV1 (P50549 whole entry): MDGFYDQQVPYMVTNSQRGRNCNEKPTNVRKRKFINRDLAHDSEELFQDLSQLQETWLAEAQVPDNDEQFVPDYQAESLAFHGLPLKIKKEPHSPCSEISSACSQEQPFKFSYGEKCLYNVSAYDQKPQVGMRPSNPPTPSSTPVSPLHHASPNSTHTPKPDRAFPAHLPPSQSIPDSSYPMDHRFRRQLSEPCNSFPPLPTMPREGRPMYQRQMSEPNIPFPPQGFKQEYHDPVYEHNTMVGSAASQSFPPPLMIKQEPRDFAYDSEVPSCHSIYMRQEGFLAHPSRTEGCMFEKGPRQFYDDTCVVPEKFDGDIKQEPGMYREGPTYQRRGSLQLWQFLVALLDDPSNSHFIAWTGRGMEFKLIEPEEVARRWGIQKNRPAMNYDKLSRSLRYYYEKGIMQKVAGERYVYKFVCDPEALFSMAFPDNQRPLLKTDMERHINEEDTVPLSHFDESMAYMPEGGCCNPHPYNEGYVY
Chain of ETV6 (P41212 whole entry): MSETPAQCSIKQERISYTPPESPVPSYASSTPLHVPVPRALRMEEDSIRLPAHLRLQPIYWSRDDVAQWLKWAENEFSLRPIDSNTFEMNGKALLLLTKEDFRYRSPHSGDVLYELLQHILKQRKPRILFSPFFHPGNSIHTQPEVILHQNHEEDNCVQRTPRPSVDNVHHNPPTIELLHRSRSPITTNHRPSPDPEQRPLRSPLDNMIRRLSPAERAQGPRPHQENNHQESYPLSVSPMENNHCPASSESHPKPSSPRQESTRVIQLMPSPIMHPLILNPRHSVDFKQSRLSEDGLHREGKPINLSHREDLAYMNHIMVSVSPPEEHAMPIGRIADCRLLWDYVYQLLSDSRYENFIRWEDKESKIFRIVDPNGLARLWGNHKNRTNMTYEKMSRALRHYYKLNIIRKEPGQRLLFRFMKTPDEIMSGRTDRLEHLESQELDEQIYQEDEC
Chain of HSF1 (Q00613 whole entry): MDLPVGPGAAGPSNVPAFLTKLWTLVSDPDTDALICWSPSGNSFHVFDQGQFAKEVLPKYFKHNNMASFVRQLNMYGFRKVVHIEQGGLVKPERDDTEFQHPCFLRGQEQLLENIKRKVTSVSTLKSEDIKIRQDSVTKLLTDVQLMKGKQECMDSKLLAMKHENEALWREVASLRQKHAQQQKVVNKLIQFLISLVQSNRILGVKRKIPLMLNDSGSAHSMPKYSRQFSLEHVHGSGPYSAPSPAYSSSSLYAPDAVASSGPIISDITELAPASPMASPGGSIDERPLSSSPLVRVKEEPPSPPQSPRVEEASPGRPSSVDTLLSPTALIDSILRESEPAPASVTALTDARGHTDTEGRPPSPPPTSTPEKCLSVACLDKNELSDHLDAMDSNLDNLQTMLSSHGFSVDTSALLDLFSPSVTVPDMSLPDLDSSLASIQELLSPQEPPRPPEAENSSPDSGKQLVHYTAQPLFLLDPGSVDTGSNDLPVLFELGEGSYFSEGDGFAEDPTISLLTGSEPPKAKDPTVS
Chain of ETV5 (P41161 whole entry): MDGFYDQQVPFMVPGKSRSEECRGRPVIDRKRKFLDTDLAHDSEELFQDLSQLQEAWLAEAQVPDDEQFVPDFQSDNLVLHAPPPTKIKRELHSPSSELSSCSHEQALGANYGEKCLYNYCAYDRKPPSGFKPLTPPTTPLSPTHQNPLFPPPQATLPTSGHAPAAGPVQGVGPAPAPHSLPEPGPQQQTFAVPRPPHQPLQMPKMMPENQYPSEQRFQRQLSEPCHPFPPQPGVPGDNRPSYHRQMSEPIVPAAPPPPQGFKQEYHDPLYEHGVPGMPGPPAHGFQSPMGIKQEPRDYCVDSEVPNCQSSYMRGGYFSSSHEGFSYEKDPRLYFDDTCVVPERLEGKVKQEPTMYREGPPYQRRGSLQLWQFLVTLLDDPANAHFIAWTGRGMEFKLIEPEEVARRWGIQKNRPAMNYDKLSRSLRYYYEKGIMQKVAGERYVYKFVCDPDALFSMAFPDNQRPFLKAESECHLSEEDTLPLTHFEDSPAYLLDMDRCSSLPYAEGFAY

TTTAAC was tested, and the binding signal [1] was 1.09 fold enrichment (6-mer frequency, TF over GST control), the binding signal [2] was 1.12 fold enrichment (6-mer frequency, TF over GST control) and the binding signal [3] was 1.22 fold enrichment (6-mer frequency, TF over GST control). For the same sequence, the binding signal [4] was 1.23 fold enrichment (6-mer frequency, TF over GST control), the binding signal [5] was 1.14 fold enrichment (6-mer frequency, TF over GST control) and the binding signal [6] was 1.13 fold enrichment (6-mer frequency, TF over GST control). The binding signal [7] was 1.24 fold enrichment (6-mer frequency, TF over GST control), the binding signal [8] was 1.15 fold enrichment (6-mer frequency, TF over GST control) and the binding signal [9] was 1.74 fold enrichment (6-mer frequency, TF over GST control). For the same sequence, the binding signal [10] was 1.18 fold enrichment (6-mer frequency, TF over GST control), the binding signal [11] was 1.28 fold enrichment (6-mer frequency, TF over GST control) and the binding signal [12] was 1.17 fold enrichment (6-mer frequency, TF over GST control). For the same sequence, the binding signal [13] was 1.16 fold enrichment (6-mer frequency, TF over GST control), the binding signal [14] was 1.12 fold enrichment (6-mer frequency, TF over GST control) and the binding signal [15] was 1.07 fold enrichment (6-mer frequency, TF over GST control). The binding signal [16] was 1.11 fold enrichment (6-mer frequency, TF over GST control), the binding signal [17] was 1.21 fold enrichment (6-mer frequency, TF over GST control) and the binding signal [18] was 1.19 fold enrichment (6-mer frequency, TF over GST control).

Reference: publication PMC7862700, “An all-to-all approach to the identification of sequence-specific readers for epigenetic DNA modifications on cytosine”
